In the library only some 1.3% were active in any assay of this set; here they are far more common.
Pin1 inhibitor: qHTS Assay to Find Inhibitors of Pin1; Peptidyl-prolyl cis-trans isomerase NIMA-interacting 1 (Homo sapiens), Q13526; Pin1 FP peptide displacement, HiFluor488, 10 min; Potency, µM (highest dose often 115 µM), for the others: at the top dose activity, negative = inhibition, hits mostly inhibitors; 390,000 tested, 0.009% active; AID 504891, 2011; active = well fitted inhibition curve with a large enough effect in the polarisation, with a control signal flat, not every such curve was filed as active; inconclusive = small, poorly fitted or top-dose-only effect, or effect the other way, or a change in a side signal; inactive = no such curve, though single readings can be large or run the other way; the % refers to the polarisation; also: potency is read from the fitted curve at half-maximal effect; % is scaled to controls: 0 for no effect and ±100 for the full control effect
Target sequence (Q13526 whole entry, looked up): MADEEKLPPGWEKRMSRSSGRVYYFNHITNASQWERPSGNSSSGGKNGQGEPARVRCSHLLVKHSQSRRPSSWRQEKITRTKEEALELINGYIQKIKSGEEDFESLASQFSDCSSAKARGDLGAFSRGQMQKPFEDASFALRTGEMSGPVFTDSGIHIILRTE
GRP78 ERSR act: qHTS for Inducers of the Endoplasmic Reticulum Stress Response (ERSR) in Human Glioma: qHTS. U87-MG GRP78 promoter luciferase reporter, 16 h. 420,000 tested, 0.02% active. AID 602332, 2012. Potency, µM, for the others: at the top dose activation, usual class: activators; also: potency is read from the fitted curve at half-maximal effect; series mostly up to about 76 µM; % of control where 0% means no effect; nearly all actives have a fitted effect of over 35% in size
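ERSR induction read as luciferase luminescence (Bright-Glo, 10 min at room temperature) in stably transfected human U87-MG glioma cells exposed to compounds for 16 h, using GRP78 as sensor.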
PI5P4Ka inh: qHTS for Inhibitors of phosphatidylinositol 5-phosphate 4-kinase (PI5P4K) | Phosphatidylinositol 5-phosphate 4-kinase type-2 alpha (Homo sapiens), P48426 | PI5P4Kalpha enzyme, ADP-Glo luminescence, 60 min; hits give low values | max response, % | 330,000 tested, 1.2% active | AID 652105, 2013; active = max response of -50% or lower; inconclusive = between -30% and -50%; inactive = -30% or higher; also: value at the top dose of about 77 µM; % is scaled to controls: 0 for no effect and ±100 for the full control effect
Target sequence (P48426 whole entry, looked up): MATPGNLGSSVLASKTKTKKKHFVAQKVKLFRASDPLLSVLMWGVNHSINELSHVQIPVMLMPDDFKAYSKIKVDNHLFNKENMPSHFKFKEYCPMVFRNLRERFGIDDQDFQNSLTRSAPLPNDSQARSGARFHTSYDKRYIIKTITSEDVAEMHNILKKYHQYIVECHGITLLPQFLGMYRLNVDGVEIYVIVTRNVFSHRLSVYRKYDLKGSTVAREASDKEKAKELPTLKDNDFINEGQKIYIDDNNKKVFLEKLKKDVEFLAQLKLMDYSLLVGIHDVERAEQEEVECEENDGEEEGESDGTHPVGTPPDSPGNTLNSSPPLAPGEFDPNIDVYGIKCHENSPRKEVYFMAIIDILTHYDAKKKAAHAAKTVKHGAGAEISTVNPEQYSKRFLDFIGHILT
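Compounds were pin-transferred onto PI5P4Kalpha and substrate in HEPES pH 7.4 buffer with EGTA, CHAPS and 5% DMSO. ATP (5 microM final) started the reaction, which ran 60 minutes at room temperature before ADP-Glo detection.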
WRN helicase inh: qHTS for Inhibitors of WRN Helicase; Bifunctional 3'-5' exonuclease/ATP-dependent helicase WRN (Homo sapiens), Q14191; WRN helicase unwinding, fluorescent forked duplex, kinetic; 360,000 tested, 0.46% active; Potency, µM (doses to about 114 µM), for the others: at the top dose activity change, negative = inhibition, most hits filed as inhibitors; also: potency is read from the fitted curve at half-maximal effect; % is scaled to controls: 0 for no effect and ±100 for the full control effect; nearly all actives have a fitted effect of over 55% in size
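Kinetic red-fluorescence monitoring (525/598 nm) tracks WRN helicase activity after 100 nM fluorophore-quencher forked duplex and 2 mM ATP are added to 20 nM enzyme pretreated 15 min at room temperature with compound.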
FEN1 inh: qHTS Assay for the Inhibitors of Human Flap endonuclease 1 (FEN1); Recombinant FEN1 flap cleavage, fluorescence, 15 min; Potency, µM (titrated, usually from 114 µM), for the others: at the highest dose activity change, negative = inhibition, actives largely listed as inhibitors; P39748; 390,000 tested, 0.35% active; also: potency is read from the fitted curve at half-maximal effect; % is scaled to controls: 0 for no effect and ±100 for the full control effect; nearly all actives have a fitted effect of over 65% in size
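Concentration–response screening of FEN1 (10 nM): 15 min compound preincubation at room temperature, reaction started with 50 nM substrate and read at 0 and 15 min. Corrected, normalized data were fitted by a four-parameter Hill equation.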
PGK inhibitor: qHTS Assay to Find Inhibitors of Phosphoglycerate Kinase; PGK/GAPDH coupled, Kinase-Glo luminescence, 60 min; 380,000 tested, 0.043% active; Potency, µM (top dose mostly 57.5 µM), for the others: at the top dose activity change, negative = inhibition, hits mostly inhibitors; also: potency is read from the fitted curve at half-maximal effect; % is scaled to controls: 0 for no effect and ±100 for the full control effect; nearly all actives have a fitted effect of over 60% in size
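Luminescent ATP detection (Kinase-Glo Plus) follows a 60-minute room-temperature incubation, with wells lacking PGK as controls. Buffer: 100 mM TEA (pH 7.6), 5 mM MgCl2, 0.01% Tween-20. Coupling enzyme GAPDH (100 nM final) supplies unstable 1,3-BPG in-well.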
* = called active by the depositor; i = inactive; ? = inconclusive; · = not tested or not shown; [ ] = remark or other dose. Unless noted, calls follow the shape of the dose curve; as a rule, active = well fitted curve in the direction sought with a large enough effect; inconclusive = small, poorly fitted or top-dose-only effect, or another doubt; inactive = no such curve, though single readings can be large; an effect the other way counts as inactive or inconclusive.

SMILES | Pin1 inhibitor | GRP78 ERSR act | PI5P4Ka inh | WRN helicase inh | FEN1 inh | PGK inhibitor
COc1cc(/C=C/c2nnc3c4ccccc4ncn23)cc(OC)c1OC | 5.0% | -0.7% | -1.1 | 56.2µM* | -29.2% | -4.9%
O=C(Nc1cccc(-c2nn3c(=O)cc(N4CCNCC4)nc3s2)c1)C1CCNCC1 | -5.7% | · | · | · | · | ·
C=Cc1cc2c(s1)c1cnn(Cc3ccccc3F)c(=O)c1n2C | -3.0% | · | · | · | · | ·
O=C(O)c1ccc(NC(=S)NC(=O)c2cccc(COc3ccccc3)c2)cc1 | -4.7% | 2.6% | -55.3* | -12.5% | 16.2% | -1.4%
O=C(C=C1SCCS1)/C=C/c1ccco1 | -1.0% | -11.3% | -56.8* | ? | -13.4% | ?
O=C(CCCN1C(=O)/C(=C\c2cccs2)SC1=S)Nc1cccc(C(=O)O)c1 | -2.7% | 2.6% | -1.6 | -11.6% | 2.8% | -6.5%
NNc1nc2c(-c3ccc(F)cc3)nnn2c2ccccc12 | ? | 8.9% | -29.0 | -4.2%[11.6 µM] | 28.2µM* | -12.4%
NC(=S)n1[nH]c(-c2ccc([N+](=O)[O-])cc2)c(N=Nc2cccc(Cl)c2)c1=O | · | -5.9% | -78.5* | -11.4% | 50.1µM* | ?
O=S(=O)(c1cc(O)ccc1O)c1cccc2c(S(=O)(=O)c3cc(O)ccc3O)cccc12 | ? | -2.3% | -90.8* | 31.6µM* | 35.5µM* | ?
COC(=O)C1=C(C)N(CCCC(=O)O)C(=O)NC1c1cccc(Cl)c1Cl (stereo not given) | -6.8% | -1.8% | -97.8* | -5.6% | 0.2% | i
CCOc1ccc2nc3cc(NCc4ccc(OC)cc4)ccc3c(N)c2c1 | ? | -14.4% | ? | 35.5µM* | 22.4µM* | ·
OCc1cn(-c2ccccc2)nn1 | 0.4% | -3.0% | 14.8 | 4.1% | 4.7% | 4.8%
Cc1ccc2nc(/C(C#N)=C\c3ccc(Oc4ccc(C(F)(F)F)cc4[N+](=O)[O-])cc3)[nH]c2c1 | ? | -3.6% | -9.0 | 56.2µM* | -22.4% | -19.6%
COc1cc(-c2cc(C)c3c(OC)ccc(OC)c3n2)cc2c1OCCN(C(=O)Cn1nc(C)cc1C)C2 | · | -5.3% | · | · | · | ·
COc1ccc(N2Cc3cccc(C(=O)Nc4cc(C)cc(C)c4)c3C2=O)cc1 | ? | -1.7% | · | · | -16.1% | -6.5%
COc1cccc(C(=O)Nc2cccc(NC(=O)c3ccc(Cl)cc3Cl)c2)c1 | ? | 1.2% | · | · | 7.5% | -8.3%
COc1ccc(OC(=O)c2ccc(Cl)cc2)c(C(C)=O)c1 | 0.6% | 0.0% | -3.8 | -16.2% | -12.7% | 0.7%
CC(=O)Nc1ccc(Sc2ccccc2C(=O)Nc2ccc(F)cc2)cn1 | -5.0% | -2.3% | -14.4 | 7.1%[57.1 µM] | 0.6% | 8.5%
O=C(O)c1ccc2c(c1)[C@@H]1C=CC[C@@H]1[C@H](c1ccccn1)N2 | ? | -6.8% | · | 35.5µM* | 31.6µM* | ?
CC1CC(=O)c2c(cc3c(-c4c(O)cc(O)c5c(O)c6c(cc45)OC(C)CC6=O)c(O)cc(O)c3c2O)O1 (stereo not given) | ? | ? | -79.7* | ? | 14.1µM* | -17.5%
CC(C)(C)C1=CC(=Nc2ccccc2N)C=C(C(C)(C)C)C1=O | ? | -0.5% | -3.1 | -14.3% | -23.9% | -10.7%
Cc1nc2ccccn2c1C(=O)N/N=C/c1ccc([N+](=O)[O-])o1 | ? | 2.9% | -55.8* | ? | ? | 0.2%
CC1=NN(C(N)=S)C(=O)C1N=Nc1c(C)cc(C)cc1C (stereo not given) | 3.5% | 1.9% | -5.0 | -4.8% | 11.5% | -4.4%
